Holding throughout (details): mRNA level, 48 h; actives raise or lower the signal
Read-out in test [1]: Apoptosis regulator Bcl-2 (Homo sapiens) (UniProt P10415)
In words: LTEA_HepaRG_BCL2: Life Technologies and Expression Analysis (LTEA) Assay for Bcl-2 gene using HepaRG (AID 2283475). In a few lines: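 Plated human HepaRG cells are exposed to test chemicals for 48 h across eight concentrations from 100 uM downward in half-log steps (0.5% DMSO). BCL2 expression is then measured by qRT-PCR with housekeeping normalisation and fitted bidirectionally against vehicle.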

Read-out in test [2]: Bcl-2 (BID) gene, BID (gene 637)
In words: LTEA_HepaRG_BID: Life Technologies and Expression Analysis (LTEA) Assay for Bcl-2 (BID) gene using HepaRG (AID 2283476). An outline of the steps:
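Cells are plated, cultured 48 h, switched to serum-free induction medium, then dosed 48 h (100 uM top, half-log steps, 0.5% DMSO). RNA is isolated and BID expression read by qRT-PCR.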

Read-out in a further test: Caspase-3 (Homo sapiens) (UniProt P42574)
In words: LTEA_HepaRG_CASP3: Life Technologies and Expression Analysis (LTEA) Assay for cysteine-aspartic acid protease (CASP3) using HepaRG (AID 2283477). In a few lines: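 In HepaRG liver cells dosed for 48 h at up to 100 uM (eight-point, duplicate), CASP3 expression changes are scored by qRT-PCR. Activity is fitted in both directions with 0.5% DMSO as baseline.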

Read-out in test [3]: Cytochrome P450 (CYP1A2), CYP1A2 (gene 1544)
In words: LTEA_HepaRG_CYP1A2: Life Technologies and Expression Analysis (LTEA) Assay for Cytochrome P450 (CYP1A2) using HepaRG (AID 2283479). In a few lines: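 Assesses CYP1A2 mRNA in human HepaRG liver cells after 48 h chemical exposure at up to 100 uM. Values come from qRT-PCR with bidirectional curve fitting relative to DMSO.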

Read-out in test [4]: cysteine-aspartic acid protease (CASP8), CASP8 (gene 841)
Put plainly: LTEA_HepaRG_CASP8: Life Technologies and Expression Analysis (LTEA) Assay for cysteine-aspartic acid protease (CASP8) using HepaRG (AID 2283480). An outline of the steps:
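qRT-PCR readout of CASP8 mRNA, normalized to three housekeeping genes, after 48 h chemical exposure of HepaRG cells; 8-point half-log series, top 100 uM, 0.5% DMSO vehicle. Bidirectional curve fitting against DMSO baseline.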

Read-out in test [5]: Cytochrome P450 (CYP2B6), CYP2B6 (gene 1555)
In words: LTEA_HepaRG_CYP2B6: Life Technologies and Expression Analysis (LTEA) Assay for Cytochrome P450 (CYP2B6) using HepaRG (AID 2283481). In a few lines: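 Using 48 h treatment of HepaRG cells in serum-free induction medium, concentrations spanned half-log steps from 100 uM in 0.5% DMSO vehicle. CYP2B6 mRNA induction or loss is scored by qRT-PCR against DMSO.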

Read-out in test [6]: Cytochrome P450 2C19 (Homo sapiens) (UniProt P33261)
In words: LTEA_HepaRG_CYP2C19: Life Technologies and Expression Analysis (LTEA) Assay for CYP2C19 using HepaRG (AID 2283482). In a few lines:
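Human HepaRG liver cells received test chemicals for 48 h (highest 100 uM, half-log dilutions in 0.5% DMSO). CYP2C19 mRNA induction or loss is read by multiplexed qRT-PCR and fitted in both directions versus vehicle.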

Read-out in a further test: CYP2C8 (gene 1558)
Put plainly: LTEA_HepaRG_CYP2C8: Life Technologies and Expression Analysis (LTEA) Assay for CYP2C8 using HepaRG (AID 2283483). In a few lines:
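HepaRG (human liver line), 48 h chemical exposure, 8-pt half-log series from 100 uM, 0.5% DMSO vehicle. Readout: CYP2C8 transcript by qRT-PCR, housekeeping-normalized. Bidirectional fit vs DMSO baseline.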

Read-out in a further test: CYP2C9 (gene 1559)
Put plainly: LTEA_HepaRG_CYP2C9: Life Technologies and Expression Analysis (LTEA) Assay for CYP2C9 using HepaRG (AID 2283484). An outline of the steps: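 HepaRG, 48 h dosing, 8-pt half-log series, top 100 uM, 0.5% DMSO vehicle. Read-out: CYP2C9 transcript by TaqMan qRT-PCR, housekeeping-normalized (ACTB/GAPDH/POLR2A). Gain or loss fitted vs DMSO baseline.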

Read-out in another test: CYP2E1 (gene 1571)
In words: LTEA_HepaRG_CYP2E1: Life Technologies and Expression Analysis (LTEA) Assay for CYP2E1 using HepaRG (AID 2283485). In a few lines:
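Readout is qRT-PCR of CYP2E1 mRNA, normalized to three housekeeping genes and fitted bidirectionally against 0.5% DMSO. HepaRG cells were dosed 48 h at eight concentrations, highest 100 uM with half-log dilutions.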

Read-out in a further test: CYP4A11 (gene 1579)
In words: LTEA_HepaRG_CYP4A11: Life Technologies and Expression Analysis (LTEA) Assay for CYP4A11 using HepaRG (AID 2283486). In a few lines: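 Readout is CYP4A11 mRNA induction or suppression (qRT-PCR, ACTB/GAPDH/POLR2A normalization) in human HepaRG cells after 48 h chemical treatment, concentrations to 100 uM in 0.5% DMSO, fitted bidirectionally against vehicle.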

Read-out in test [7]: Cytochrome P450 3A4 (Homo sapiens) (UniProt P08684)
In words: LTEA_HepaRG_CYP3A4: Life Technologies and Expression Analysis (LTEA) Assay for CYP3A4 using HepaRG (AID 2283487). In a few lines:
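HepaRG, 48 h exposure, 8-pt CRC from 100 uM (half-log), 0.5% DMSO, duplicates; serum-free induction medium. Readout: CYP3A4 mRNA, qRT-PCR, ACTB/GAPDH/POLR2A normalization. Bidirectional fit vs DMSO.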

Read-out in test [8]: DNA damage-inducible transcript 3 (DDIT3), DDIT3 (gene 1649)
Put plainly: LTEA_HepaRG_DDIT3: Life Technologies and Expression Analysis (LTEA) Assay for DNA damage-inducible transcript 3 (DDIT3) using HepaRG (AID 2283488). In a few lines:
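Cells are human HepaRG liver cells treated for 48 h with eight half-log concentrations up to 100 uM in 0.5% DMSO. Transcript levels come from qRT-PCR normalized to three housekeeping genes, with activity fitted in both directions relative to vehicle.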

Read-out in test [9]: Pro-epidermal growth factor (Homo sapiens) (UniProt P01133)
Put plainly: LTEA_HepaRG_EGF: Life Technologies and Expression Analysis (LTEA) Assay for Epidermal growth factor (EGF) using HepaRG (AID 2283489). An outline of the steps:
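EGF expression changes in human HepaRG cells are scored by bidirectional fitting relative to 0.5% DMSO controls. Chemicals are tested at eight half-log concentrations up to 100 uM for 48 h in serum-free induction medium.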

Read-out in test [10]: Early growth response protein 1 (EGR1) transcription factor, EGR1 (gene 1958)
Put plainly: LTEA_HepaRG_EGR1: Life Technologies and Expression Analysis (LTEA) Assay for Early growth response protein 1 (EGR1) transcription factor using HepaRG (AID 2283490). An outline of the steps:
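HepaRG, 48 h exposure, 8-pt half-log series from 100 uM, 0.5% DMSO vehicle; EGR1 transcript by TaqMan qRT-PCR (Fluidigm array), housekeeping-normalized; bidirectional fit relative to DMSO baseline.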

Read-out in test [11]: Ezrin (EZR), EZR (gene 7430)
In words: LTEA_HepaRG_EZR: Life Technologies and Expression Analysis (LTEA) Assay for Ezrin (EZR) using HepaRG (AID 2283491). In a few lines:
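Read-out is EZR transcript level by qRT-PCR, normalized to three housekeeping genes and fitted bidirectionally against the DMSO control. Human HepaRG cells received test chemicals for 48 h at eight half-log concentrations up to 100 uM in 0.5% DMSO.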

Read-out in test [12]: Cytochrome P450 3A7 (Homo sapiens) (UniProt P24462)
In words: LTEA_HepaRG_CYP3A7: Life Technologies and Expression Analysis (LTEA) Assay for CYP3A7 using HepaRG (AID 2283492). An outline of the steps: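 Cells were thawed, plated, cultured 48 h, then treated for a further 48 h with chemicals (eight-point half-log series from 100 uM, 0.5% DMSO). RNA was isolated and CYP3A7 expression quantified by qRT-PCR normalised to ACTB, GAPDH and POLR2A.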

Read-out in a further test: CYP3A5 (gene 1577)
In words: LTEA_HepaRG_CYP3A5: Life Technologies and Expression Analysis (LTEA) Assay for CYP3A5 using HepaRG (AID 2283493). An outline of the steps:
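Human HepaRG hepatic cells receive 48 h chemical treatment at eight concentrations (half-log steps from 100 uM) in 0.5% DMSO. Expression of CYP3A5 is quantified by Fluidigm qRT-PCR and normalized to three reference genes.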

Read-out in test [13]: Fatty Acid-Binding Protein 1 (FABP1), FABP1 (gene 2168)
In words: LTEA_HepaRG_FABP1: Life Technologies and Expression Analysis (LTEA) Assay for Fatty Acid-Binding Protein 1 (FABP1) using HepaRG (AID 2283494). An outline of the steps: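 qRT-PCR readout of FABP1 transcript (normalized to three housekeeping genes) after 48 h chemical exposure of HepaRG cells; eight concentrations, half-log steps, max 100 uM, 0.5% DMSO vehicle; gain or loss fitted relative to DMSO baseline.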

Read-out in test [14]: Cytochrome P450 (CYP24A1), CYP24A1 (gene 1591)
Put plainly: LTEA_HepaRG_CYP24A1: Life Technologies and Expression Analysis (LTEA) Assay for Cytochrome P450 (CYP24A1) using HepaRG (AID 2283478). An outline of the steps:
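Human liver HepaRG cultures receive each chemical for 48 h across an eight-point half-log series topping at 100 uM in 0.5% DMSO. Induction or suppression of CYP24A1 mRNA is scored relative to vehicle after housekeeping-gene normalization.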

Activity calls are given as the source filed them. Rule for the calls: active = hit-call score of the fitted dose curve at least 0.9, where 1 is the maximum; inactive = score below 0.9.

Chain of Cytochrome P450 3A4 (Homo sapiens) (P08684 whole entry, looked up): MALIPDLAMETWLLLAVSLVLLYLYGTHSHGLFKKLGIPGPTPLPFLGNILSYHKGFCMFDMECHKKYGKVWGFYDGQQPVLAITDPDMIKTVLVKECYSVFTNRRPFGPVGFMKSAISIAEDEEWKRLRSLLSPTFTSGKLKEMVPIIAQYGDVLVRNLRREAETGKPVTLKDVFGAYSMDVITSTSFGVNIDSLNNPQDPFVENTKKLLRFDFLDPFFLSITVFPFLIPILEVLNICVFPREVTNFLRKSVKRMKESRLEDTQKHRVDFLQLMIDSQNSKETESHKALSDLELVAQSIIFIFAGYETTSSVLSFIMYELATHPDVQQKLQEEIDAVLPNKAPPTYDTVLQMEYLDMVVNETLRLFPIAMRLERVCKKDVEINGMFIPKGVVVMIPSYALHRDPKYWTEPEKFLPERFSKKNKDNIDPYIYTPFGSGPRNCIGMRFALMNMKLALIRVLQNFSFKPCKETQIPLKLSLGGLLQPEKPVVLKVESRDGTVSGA
Chain of Cytochrome P450 3A7 (Homo sapiens) (P24462 whole entry, looked up): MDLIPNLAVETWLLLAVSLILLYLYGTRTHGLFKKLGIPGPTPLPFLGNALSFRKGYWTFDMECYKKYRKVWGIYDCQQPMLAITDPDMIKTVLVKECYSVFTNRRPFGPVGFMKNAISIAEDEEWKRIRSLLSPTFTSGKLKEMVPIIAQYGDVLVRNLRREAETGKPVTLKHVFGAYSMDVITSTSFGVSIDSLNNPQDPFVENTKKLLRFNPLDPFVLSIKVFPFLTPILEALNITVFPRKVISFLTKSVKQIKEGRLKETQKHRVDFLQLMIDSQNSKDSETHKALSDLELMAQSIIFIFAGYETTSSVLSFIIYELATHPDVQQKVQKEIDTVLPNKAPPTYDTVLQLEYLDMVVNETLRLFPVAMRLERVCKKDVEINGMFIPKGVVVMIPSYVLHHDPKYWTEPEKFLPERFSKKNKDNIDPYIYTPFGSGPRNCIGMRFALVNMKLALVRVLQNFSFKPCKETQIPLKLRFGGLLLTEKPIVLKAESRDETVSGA
Chain of Caspase-3 (Homo sapiens) (P42574 whole entry, looked up): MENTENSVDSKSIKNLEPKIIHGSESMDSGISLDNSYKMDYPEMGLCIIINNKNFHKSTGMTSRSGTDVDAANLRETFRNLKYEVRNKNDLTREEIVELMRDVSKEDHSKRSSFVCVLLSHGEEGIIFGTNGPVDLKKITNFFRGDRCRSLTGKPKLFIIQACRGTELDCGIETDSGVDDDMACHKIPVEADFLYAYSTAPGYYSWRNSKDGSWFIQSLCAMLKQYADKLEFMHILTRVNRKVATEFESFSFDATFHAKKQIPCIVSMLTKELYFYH
Chain of Cytochrome P450 2C19 (Homo sapiens) (P33261 whole entry, looked up): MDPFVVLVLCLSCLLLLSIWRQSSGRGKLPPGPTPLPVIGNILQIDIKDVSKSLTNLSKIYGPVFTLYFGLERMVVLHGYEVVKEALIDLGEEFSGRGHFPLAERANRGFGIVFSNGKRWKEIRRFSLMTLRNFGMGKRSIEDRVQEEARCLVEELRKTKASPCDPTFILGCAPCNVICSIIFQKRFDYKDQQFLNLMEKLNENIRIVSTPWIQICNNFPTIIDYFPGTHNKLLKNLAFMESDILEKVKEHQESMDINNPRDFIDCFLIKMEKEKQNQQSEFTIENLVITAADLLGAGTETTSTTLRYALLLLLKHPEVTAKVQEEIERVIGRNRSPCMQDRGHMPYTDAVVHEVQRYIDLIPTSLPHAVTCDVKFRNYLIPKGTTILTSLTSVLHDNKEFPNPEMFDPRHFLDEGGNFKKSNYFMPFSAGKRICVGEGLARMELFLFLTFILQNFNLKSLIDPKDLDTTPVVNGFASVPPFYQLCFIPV
Chain of Apoptosis regulator Bcl-2 (Homo sapiens) (P10415 whole entry, looked up): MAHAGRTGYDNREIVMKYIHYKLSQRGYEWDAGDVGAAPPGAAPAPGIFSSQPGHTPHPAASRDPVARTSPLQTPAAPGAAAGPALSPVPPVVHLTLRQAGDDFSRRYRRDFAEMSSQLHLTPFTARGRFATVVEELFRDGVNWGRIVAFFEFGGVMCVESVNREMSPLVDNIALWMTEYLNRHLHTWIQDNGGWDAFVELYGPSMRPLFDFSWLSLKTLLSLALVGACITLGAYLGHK

Turning to `CN1C(=O)N(c2ccccc2Br)Cc2cnc(Nc3ccc4c(c3)OCC(CO)O4)nc21` (stereo unspecified), the AC50 in [1] was 89.1 µM (active); in test [2], 70.7 µM (active); in the test with Caspase-3 (Homo sapiens), 66.4 µM (active); in test [3], 90.9 µM (active); in test [4], 85.8 µM (active); in test [5] it was 74.3 µM (active). For the same compound, the half-maximal activity concentration (AC50) is 35.4 µM (active) in test [6]; 32.7 µM (active) with CYP2C9 (gene 1559); 35 µM (active) with CYP2E1 (gene 1571); 50 µM (active) with CYP4A11 (gene 1579); 89.6 µM (active) in test [7]; 40.5 µM (active) in test [8]. Further, the AC50 is 24 µM (active) in test [10], 50 µM (active) in test [12], 82.1 µM (active) with CYP3A5 (gene 1577) and 58.8 µM (active) in test [13]. Further, the compound was called inactive (with CYP2C8 (gene 1558); in [9]; in [11]).

Regarding `Oc1ccccc1`, the compound was called inactive (in test [1]; in [2]; in the test with Caspase-3 (Homo sapiens); in test [14]; in test [3]; in [5]). Moreover, the result (in test [6]; with CYP2C8 (gene 1558); with CYP2C9 (gene 1559); in the test with CYP2E1 (gene 1571); in the test with CYP4A11 (gene 1579); in [7]) was inactive. Moreover, the compound was called inactive (in [8]; in [9]; in test [10]; in test [11]; in test [12]; with CYP3A5 (gene 1577)). In [13], the compound was classed as inactive.

`O=C=NCCCCCCN=C=O`: the outcome (in [1]; in test [2]; with Caspase-3 (Homo sapiens); in test [14]; in [3]; in [5]) was inactive. The compound was classed as inactive (in [6]; with CYP2C8 (gene 1558); in the test with CYP2C9 (gene 1559); in the test with CYP4A11 (gene 1579); in test [7]; in test [8]). Besides, the compound was classed as inactive (in [9]; in [10]; in [11]; in [12]; with CYP3A5 (gene 1577); in [13]).

The record behind these values is PubChem BioAssay (EPA / NIEHS).
